The supplement of paper PMC10849652
Targets with a hit are over-represented here; the source holds about 7,900 in all. About 0.6% of all pairs of compound and target were hits.

How the values were obtained:
Test in all cases: log2 fold change, soluble protein after heating vs DMSO (PISA); higher = thermal stabilisation; K562 cells, 10 uM, 30 min; active = over 0.2 and 3.5 SD of the protein, either way, in both replicates (recomputed)
[1] = compound: C1=CC=C(C=C1)[C@H](COC2=CC3=C(C=C2)NC(=O)N3)NC(=O)C4=CC=CN(C4=O)CC5=CC(=C(C=C5)F)F
Summary of the method: (§1)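 Soluble protein was quantified by TMTpro 16plex LC-MS/MS after channel sums were equalised. It was obtained as the supernatant after 21,000xg for 90 min from pooled aliquots of K562 cells (2×10^6 cells/mL, 10 μM compound, 30 min) heated for 3 min across 48°C-58°C and extracted in PBS with 0.5% NP-40 at 4°C. Thermal stability values are relative to control samples and come from duplicates. They are given as log2 fold changes.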

[2] = compound: CC1=C(SC2=C1C(=N[C@H](C3=NN=C(N32)C)CC(=O)N)C4=CC=C(C=C4)Cl)C
Summary of the method: as §1

[3] = compound: CC1=C2C(=CC=C1)N=C(N(C2=O)C3=CC=CC=C3C)CN4C=NC5=C(N=CN=C54)N
Summary of the method: as §1

[4] = compound: Cc1sc2c(c1C)C(c1ccc(Cl)cc1)=N[C@@H](CC(=O)OC(C)(C)C)c1nnc(C)n1-2
Summary of the method: as §1

[5] = compound: c1ccc([C@@H]2C[C@H]2NC2CCNCC2)cc1
Summary of the method: as §1

Measured: log2 fold change

LEMD3 (UniProt Q9Y2U8)
inactive: [1] 0.067 | [2] 0.034 | [3] 0.119 | [4] -0.031 | [5] -0.01

MARCHF3 (UniProt Q86UD3)
inactive: [1] -0.096

LDLRAP1 (UniProt Q5SW96)
inactive: [1] 0.055

MAP4 isoform 5 (UniProt P27816)
inactive: [1] 0.077

ILF3 (UniProt Q12906)
inactive: [1] 0.06

KMT2C isoform 3 (UniProt Q8NEZ4)
inactive: [1] 0.032 | [2] 0.04 | [3] 0.017 | [4] -0.076 | [5] -0.001

MFSD1 isoform 6 (UniProt Q9H3U5)
inactive: [1] 0.001 | [2] 0.045 | [3] 0.043 | [4] -0.029 | [5] 0.039

METTL18 (UniProt O95568)
inactive: [1] 0 | [2] -0.027 | [3] 0.061 | [4] -0.055 | [5] 0.028

ME2 (UniProt P23368)
inactive: [1] 0.046 | [2] 0.073 | [3] 0.078 | [4] -0.086 | [5] 0.09

IPP (UniProt Q9Y573)
inactive: [1] 0.065

MAGEC2 (UniProt Q9UBF1)
inactive: [1] 0.043 | [2] -0.069 | [3] 0.005 | [4] 0.009 | [5] 0.054

KSR1 (UniProt Q8IVT5)
UniProt Q8IVT5, sequence (Q8IVT5 whole entry, looked up): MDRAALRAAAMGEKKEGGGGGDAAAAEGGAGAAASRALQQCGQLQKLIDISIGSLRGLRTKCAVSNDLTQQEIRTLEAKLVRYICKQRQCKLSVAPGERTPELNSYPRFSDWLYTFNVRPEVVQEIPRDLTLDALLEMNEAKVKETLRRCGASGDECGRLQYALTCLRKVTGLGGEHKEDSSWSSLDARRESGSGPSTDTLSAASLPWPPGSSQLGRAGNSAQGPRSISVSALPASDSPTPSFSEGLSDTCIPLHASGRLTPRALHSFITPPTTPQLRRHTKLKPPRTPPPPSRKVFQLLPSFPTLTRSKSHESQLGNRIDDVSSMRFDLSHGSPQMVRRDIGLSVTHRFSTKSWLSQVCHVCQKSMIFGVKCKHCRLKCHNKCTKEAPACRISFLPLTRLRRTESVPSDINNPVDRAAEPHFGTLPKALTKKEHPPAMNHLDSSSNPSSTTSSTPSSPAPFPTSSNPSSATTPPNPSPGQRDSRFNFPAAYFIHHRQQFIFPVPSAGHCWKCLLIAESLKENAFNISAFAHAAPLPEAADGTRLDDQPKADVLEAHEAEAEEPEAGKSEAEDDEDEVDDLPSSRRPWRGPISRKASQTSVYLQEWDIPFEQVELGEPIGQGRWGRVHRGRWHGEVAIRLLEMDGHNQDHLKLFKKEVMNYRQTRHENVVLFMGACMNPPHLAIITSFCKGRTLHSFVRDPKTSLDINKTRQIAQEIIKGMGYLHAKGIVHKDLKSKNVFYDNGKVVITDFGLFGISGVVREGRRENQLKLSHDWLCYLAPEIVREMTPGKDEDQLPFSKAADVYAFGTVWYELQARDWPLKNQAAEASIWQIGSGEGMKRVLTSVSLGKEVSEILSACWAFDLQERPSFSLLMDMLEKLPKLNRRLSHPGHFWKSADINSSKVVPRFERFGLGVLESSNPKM
inactive: [1] -0.044 | [2] 0.033 | [3] 0.137 | [4] 0.044 | [5] 0.018

MEPCE (UniProt Q7L2J0)
UniProt Q7L2J0, sequence (Q7L2J0 whole entry, looked up): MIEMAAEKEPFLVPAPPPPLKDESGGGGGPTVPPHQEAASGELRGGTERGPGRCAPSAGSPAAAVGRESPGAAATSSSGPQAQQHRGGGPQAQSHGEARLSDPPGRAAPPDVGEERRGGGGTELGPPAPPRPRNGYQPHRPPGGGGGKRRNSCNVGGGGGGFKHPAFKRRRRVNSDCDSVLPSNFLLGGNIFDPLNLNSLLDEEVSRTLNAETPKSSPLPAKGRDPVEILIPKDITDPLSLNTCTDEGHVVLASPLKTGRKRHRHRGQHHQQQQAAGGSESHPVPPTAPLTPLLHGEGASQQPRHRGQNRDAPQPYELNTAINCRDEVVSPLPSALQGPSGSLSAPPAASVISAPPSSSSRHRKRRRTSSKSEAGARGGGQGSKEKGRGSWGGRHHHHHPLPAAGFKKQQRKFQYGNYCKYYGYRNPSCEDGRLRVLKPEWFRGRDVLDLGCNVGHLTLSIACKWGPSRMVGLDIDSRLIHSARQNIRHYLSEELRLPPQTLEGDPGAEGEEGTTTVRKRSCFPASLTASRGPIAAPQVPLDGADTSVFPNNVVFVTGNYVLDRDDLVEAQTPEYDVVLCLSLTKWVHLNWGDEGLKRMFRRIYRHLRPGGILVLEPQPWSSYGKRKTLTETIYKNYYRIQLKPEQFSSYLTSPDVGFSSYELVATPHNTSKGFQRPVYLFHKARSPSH
inactive: [1] 0.017 | [2] 0.001 | [3] 0.064 | [4] 0.028 | [5] 0.008

MGST3 (UniProt O14880)
inactive: [1] 0.046 | [2] 0.032 | [3] 0.005 | [4] 0.006 | [5] 0.054

LBR (UniProt Q14739)
inactive: [1] -0.105 | [2] 0.051 | [3] 0.011 | [4] -0.054 | [5] -0.005

LPIN3 isoform 2 (UniProt Q9BQK8)
inactive: [1] -0.047 | [2] 0.066 | [3] 0.075 | [4] -0.138 | [5] -0.044

KRAS isoform 2 (UniProt P01116)
UniProt P01116, sequence (P01116 whole entry, looked up): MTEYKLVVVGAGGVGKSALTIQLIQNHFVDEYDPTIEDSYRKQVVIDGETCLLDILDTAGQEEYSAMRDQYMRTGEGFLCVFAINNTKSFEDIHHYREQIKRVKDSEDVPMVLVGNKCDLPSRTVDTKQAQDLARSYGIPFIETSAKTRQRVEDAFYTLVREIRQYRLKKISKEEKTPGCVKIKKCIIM
inactive: [1] -0.002 | [2] -0.065 | [3] 0.096 | [4] 0.005 | [5] 0.053

IGF2R (UniProt P11717)
inactive: [1] 0.013 | [2] 0.007 | [3] -0.008 | [4] 0.001 | [5] -0.002

KPNB1 (UniProt Q14974)
UniProt Q14974, sequence (Q14974 whole entry, looked up): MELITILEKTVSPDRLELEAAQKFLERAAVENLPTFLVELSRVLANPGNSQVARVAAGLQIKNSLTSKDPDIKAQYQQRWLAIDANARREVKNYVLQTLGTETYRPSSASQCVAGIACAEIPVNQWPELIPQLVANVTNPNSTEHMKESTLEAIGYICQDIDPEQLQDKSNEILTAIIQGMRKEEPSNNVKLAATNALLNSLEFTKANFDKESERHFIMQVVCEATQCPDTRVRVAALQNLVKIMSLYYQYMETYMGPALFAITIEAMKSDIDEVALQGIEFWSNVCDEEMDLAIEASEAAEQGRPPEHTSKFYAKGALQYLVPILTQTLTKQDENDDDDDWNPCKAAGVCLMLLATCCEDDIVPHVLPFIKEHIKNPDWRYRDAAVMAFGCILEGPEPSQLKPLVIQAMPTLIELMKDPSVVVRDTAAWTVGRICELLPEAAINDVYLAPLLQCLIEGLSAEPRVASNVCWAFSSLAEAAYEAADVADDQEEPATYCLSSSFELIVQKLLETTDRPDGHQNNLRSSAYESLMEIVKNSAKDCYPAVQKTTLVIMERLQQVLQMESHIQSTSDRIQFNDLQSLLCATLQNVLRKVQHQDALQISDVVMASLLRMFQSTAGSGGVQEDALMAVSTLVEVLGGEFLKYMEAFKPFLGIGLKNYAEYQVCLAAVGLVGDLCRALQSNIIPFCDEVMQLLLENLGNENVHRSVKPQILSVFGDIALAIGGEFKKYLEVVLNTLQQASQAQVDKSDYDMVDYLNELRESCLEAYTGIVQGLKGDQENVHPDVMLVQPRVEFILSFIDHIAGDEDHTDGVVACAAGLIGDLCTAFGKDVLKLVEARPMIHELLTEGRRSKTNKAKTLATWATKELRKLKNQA
inactive: [1] -0.035 | [2] -0.018 | [3] -0.024 | [4] 0.001 | [5] -0.021

MAGOHB (UniProt Q96A72)
inactive: [1] 0.02 | [2] 0.042 | [3] 0.079 | [4] -0.153 | [5] -0.129

INTS7 (UniProt Q9NVH2)
inactive: [1] -0.005 | [2] 0.086 | [3] 0.001 | [4] -0.085 | [5] -0.054

MED1 (UniProt Q15648)
inactive: [1] -0.033 | [2] -0.009 | [3] 0.03 | [4] 0.079 | [5] 0.058

MAPRE3 (UniProt Q9UPY8)
inactive: [1] -0.042 | [2] 0.011 | [3] 0.026 | [4] -0.01 | [5] -0.014

IKZF1 (UniProt Q13422)
inactive: [1] -0.011 | [2] 0.05 | [3] 0.15 | [4] -0.009 | [5] 0.014

ILF3 isoform 7 (UniProt Q12906)
inactive: [1] 0.038 | [2] -0.061 | [3] -0.126 | [4] 0.194 | [5] 0.028

MFSD8 (UniProt Q8NHS3)
inactive: [1] -0.134 | [2] -0.033 | [3] 0.074 | [4] -0.289 | [5] 0.119

LMBRD2 (UniProt Q68DH5)
inactive: [1] 0.029 | [2] 0.084 | [3] 0.06 | [4] -0.12 | [5] -0.035

KDM5D isoform 3 (UniProt Q9BY66)
inactive: [1] 0.2 | [2] 0.086 | [3] 0.102 | [4] -0.022 | [5] 0.037

LMBR1 isoform 3 (UniProt Q8WVP7)
UniProt Q8WVP7, sequence (Q8WVP7 whole entry, looked up): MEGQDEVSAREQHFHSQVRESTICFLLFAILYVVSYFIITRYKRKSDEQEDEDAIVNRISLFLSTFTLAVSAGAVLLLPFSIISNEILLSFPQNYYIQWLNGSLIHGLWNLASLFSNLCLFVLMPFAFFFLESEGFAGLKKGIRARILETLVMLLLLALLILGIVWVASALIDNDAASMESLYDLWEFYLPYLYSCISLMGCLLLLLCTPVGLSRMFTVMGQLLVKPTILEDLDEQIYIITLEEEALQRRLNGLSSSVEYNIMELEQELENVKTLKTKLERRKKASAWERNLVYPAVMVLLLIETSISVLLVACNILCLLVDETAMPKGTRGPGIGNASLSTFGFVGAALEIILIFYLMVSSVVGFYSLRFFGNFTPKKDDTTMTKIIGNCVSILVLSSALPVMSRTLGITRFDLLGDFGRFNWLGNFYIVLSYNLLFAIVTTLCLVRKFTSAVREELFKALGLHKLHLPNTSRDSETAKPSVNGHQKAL
inactive: [1] -0.194 | [2] 0.147 | [3] -0.134 | [4] -0.349 | [5] 0.078

JMJD6 isoform 3 (UniProt Q6NYC1)
inactive: [1] -0.004 | [2] 0.046 | [3] 0.055 | [4] 0.006 | [5] 0.097

KIAA1324L (UniProt A8MWY0)
inactive: [1] 0.041 | [2] 0.044 | [3] 0 | [4] -0.001 | [5] 0.035

MAPKAPK3 (UniProt Q16644)
inactive: [1] -0.122 | [2] 0.013 | [3] 0.027 | [4] -0.034 | [5] -0.109

KEAP1 (UniProt Q14145)
inactive: [1] 0.015 | [2] -0.001 | [3] 0.007 | [4] 0.021 | [5] 0.001

MARK2 (UniProt E9PC69)
inactive: [1] -0.029 | [2] 0.038 | [3] 0.174 | [4] 0.126 | [5] -0.052

MFN2 (UniProt O95140)
inactive: [1] 0.01 | [2] 0.038 | [3] 0.013 | [4] -0.026 | [5] 0.001

IK (UniProt Q13123)
inactive: [1] 0.023 | [2] -0.067 | [3] -0.006 | [4] 0.041 | [5] -0.045

ILKAP (UniProt Q9H0C8)
inactive: [1] -0.071 | [2] 0.076 | [3] 0.135 | [4] -0.045 | [5] -0.046

LARP1 (UniProt Q6PKG0)
inactive: [1] 0.002 | [2] -0.046 | [3] -0.046 | [4] 0.151 | [5] -0.002

MARCKS (UniProt P29966)
inactive: [1] 0 | [2] -0.046 | [3] -0.066 | [4] -0.065 | [5] 0.031

LUZP1 (UniProt Q86V48)
inactive: [1] -0.053 | [2] -0.141 | [3] -0.171 | [4] -0.217 | [5] -0.201

LIAS (UniProt O43766)
inactive: [1] 0.001 | [2] -0.042 | [3] 0.008 | [4] 0.049 | [5] 0.05

ITIH4 (UniProt Q14624)
UniProt Q14624, sequence (Q14624 whole entry, looked up): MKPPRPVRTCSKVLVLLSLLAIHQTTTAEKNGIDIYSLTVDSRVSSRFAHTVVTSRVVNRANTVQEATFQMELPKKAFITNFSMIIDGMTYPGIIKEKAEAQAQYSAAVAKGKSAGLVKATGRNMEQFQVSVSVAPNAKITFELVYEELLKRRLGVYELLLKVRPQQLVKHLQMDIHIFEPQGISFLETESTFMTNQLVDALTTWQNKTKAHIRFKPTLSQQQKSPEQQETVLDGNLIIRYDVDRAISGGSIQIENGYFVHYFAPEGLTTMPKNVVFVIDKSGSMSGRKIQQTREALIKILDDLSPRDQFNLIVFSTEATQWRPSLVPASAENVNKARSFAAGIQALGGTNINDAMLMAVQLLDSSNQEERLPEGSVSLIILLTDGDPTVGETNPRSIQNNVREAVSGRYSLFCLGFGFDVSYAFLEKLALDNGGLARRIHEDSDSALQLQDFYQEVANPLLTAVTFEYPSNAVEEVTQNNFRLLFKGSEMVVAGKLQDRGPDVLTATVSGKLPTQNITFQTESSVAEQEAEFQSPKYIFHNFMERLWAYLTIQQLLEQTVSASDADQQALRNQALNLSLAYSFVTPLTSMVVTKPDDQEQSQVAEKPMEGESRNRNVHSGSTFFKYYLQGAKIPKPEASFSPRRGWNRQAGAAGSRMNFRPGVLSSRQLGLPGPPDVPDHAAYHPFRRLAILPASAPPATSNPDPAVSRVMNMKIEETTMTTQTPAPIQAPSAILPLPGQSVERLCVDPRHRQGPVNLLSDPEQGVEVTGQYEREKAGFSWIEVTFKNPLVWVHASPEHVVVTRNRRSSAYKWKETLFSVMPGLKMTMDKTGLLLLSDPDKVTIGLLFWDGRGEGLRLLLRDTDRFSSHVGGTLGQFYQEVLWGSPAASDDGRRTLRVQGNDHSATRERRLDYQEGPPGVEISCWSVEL
inactive: [1] -0.088 | [2] 0.015 | [3] 0.089 | [4] -0.133 | [5] -0.006

LONP2 (UniProt Q86WA8)
inactive: [1] -0.036 | [2] 0.009 | [3] 0.02 | [4] 0.009 | [5] -0.147

MARK3 (UniProt P27448)
inactive: [1] -0.042 | [2] 0.039 | [3] 0.104 | [4] 0.121 | [5] 0.004

KEL (UniProt P23276)
inactive: [1] -0.067 | [2] 0.003 | [3] 0.017 | [4] 0.019 | [5] 0.067

IRF3 (UniProt Q14653)
inactive: [1] -0.049 | [2] 0.123 | [3] 0.015 | [4] -0.007 | [5] -0.01

ILRUN (UniProt Q9H6K1)
inactive: [1] 0.029 | [2] 0.031 | [3] 0.119 | [4] 0.014 | [5] -0.009

IMMP1L (UniProt Q96LU5)
inactive: [1] 0.054 | [2] 0.045 | [3] 0.101 | [4] -0.021 | [5] 0.024

INPP1 (UniProt P49441)
inactive: [1] -0.017 | [2] -0.002 | [3] 0.125 | [4] -0.002 | [5] 0.01

LYPLA2 (UniProt O95372)
inactive: [1] 0.033 | [2] 0.056 | [3] -0.023 | [4] -0.161 | [5] -0.08

MAP4K5 (UniProt Q9Y4K4)
inactive: [1] 0.055 | [2] -0.039 | [3] 0.107 | [4] 0.05 | [5] 0.062

MICU1 isoform 3 (UniProt Q9BPX6)
inactive: [1] 0.005 | [2] -0.033 | [3] -0.06 | [4] 0.02 | [5] -0.036

IPO13 (UniProt O94829)
UniProt O94829, sequence (O94829 whole entry, looked up): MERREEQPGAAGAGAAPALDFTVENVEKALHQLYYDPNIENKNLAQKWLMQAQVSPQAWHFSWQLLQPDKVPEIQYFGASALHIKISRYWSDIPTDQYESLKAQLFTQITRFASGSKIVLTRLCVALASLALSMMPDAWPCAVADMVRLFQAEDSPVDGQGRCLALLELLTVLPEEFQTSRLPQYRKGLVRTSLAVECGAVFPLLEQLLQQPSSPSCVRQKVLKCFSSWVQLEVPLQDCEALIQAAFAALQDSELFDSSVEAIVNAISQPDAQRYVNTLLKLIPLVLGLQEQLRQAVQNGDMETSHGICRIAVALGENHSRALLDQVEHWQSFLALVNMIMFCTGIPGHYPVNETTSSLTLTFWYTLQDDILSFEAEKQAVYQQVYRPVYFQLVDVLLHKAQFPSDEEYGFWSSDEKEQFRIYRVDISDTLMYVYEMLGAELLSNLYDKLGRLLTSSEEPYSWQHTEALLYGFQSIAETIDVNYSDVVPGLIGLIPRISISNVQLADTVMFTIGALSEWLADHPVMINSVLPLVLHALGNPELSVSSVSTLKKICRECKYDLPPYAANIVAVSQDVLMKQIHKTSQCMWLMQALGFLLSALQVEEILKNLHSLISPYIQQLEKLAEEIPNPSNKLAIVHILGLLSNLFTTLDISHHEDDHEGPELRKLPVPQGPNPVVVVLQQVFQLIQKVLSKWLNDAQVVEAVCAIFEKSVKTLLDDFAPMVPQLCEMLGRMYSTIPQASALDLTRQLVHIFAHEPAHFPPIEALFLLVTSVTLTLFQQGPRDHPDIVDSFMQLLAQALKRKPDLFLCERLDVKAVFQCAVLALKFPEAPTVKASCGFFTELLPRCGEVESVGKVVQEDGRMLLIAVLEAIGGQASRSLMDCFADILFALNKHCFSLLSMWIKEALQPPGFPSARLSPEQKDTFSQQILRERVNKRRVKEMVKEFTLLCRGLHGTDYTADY
inactive: [1] -0.005 | [2] 0.008 | [3] 0.098 | [4] 0.037 | [5] 0.034

LMF2 (UniProt Q9BU23)
inactive: [1] -0.001 | [2] -0.013 | [3] 0.097 | [4] -0.012 | [5] -0.053

KIF3A (UniProt Q9Y496)
inactive: [1] 0.027 | [2] 0.039 | [3] 0.054 | [4] 0.049 | [5] 0.002

LIMA1 isoform 4 (UniProt Q9UHB6)
inactive: [1] 0.002 | [2] 0.014 | [3] -0.002 | [4] -0.028 | [5] 0.034
